Assay outcomes deposited in PubChem by National Center for Advancing Translational Sciences (NCATS).
ALDH1A1 inh: qHTS Assay for Inhibitors of Aldehyde Dehydrogenase 1 (ALDH1A1). Potency, µM (series often up to 75.3 µM), usual class: inhibitors. Purified ALDH1A1, NADH fluorescence, propionaldehyde substrate. Aldehyde dehydrogenase 1A1 (Homo sapiens), P00352. AID 1030, 2008. 7.3% of 220,000 active
Target sequence (P00352 whole entry, looked up): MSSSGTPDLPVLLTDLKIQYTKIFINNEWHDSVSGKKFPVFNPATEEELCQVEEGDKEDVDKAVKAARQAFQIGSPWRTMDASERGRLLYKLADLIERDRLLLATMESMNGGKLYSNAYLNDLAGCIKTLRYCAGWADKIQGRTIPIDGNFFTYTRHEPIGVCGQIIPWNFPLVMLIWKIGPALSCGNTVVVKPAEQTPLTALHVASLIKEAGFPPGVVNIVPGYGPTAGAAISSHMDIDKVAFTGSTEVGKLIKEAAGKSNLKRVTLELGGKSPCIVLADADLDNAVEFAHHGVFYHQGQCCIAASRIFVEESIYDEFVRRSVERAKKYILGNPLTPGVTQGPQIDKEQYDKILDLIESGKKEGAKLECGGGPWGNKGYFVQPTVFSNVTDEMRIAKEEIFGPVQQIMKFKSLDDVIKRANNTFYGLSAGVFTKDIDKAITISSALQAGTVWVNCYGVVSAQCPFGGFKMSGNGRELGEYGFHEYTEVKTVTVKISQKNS
PNC inhibitor: High Content Assay for Compounds that inhibit the Assembly of the Perinucleolar Compartment. 3.1% of 140,000 active. activity change (PNC), negative = inhibition, % at 10 µM. PC3M PTB-GFP, PNC prevalence imaging, 16 h; hits give low values. AID 2417, 2010;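 active means readout at or below -70, meaning at least 70% loss of cells showing the perinucleolar compartment, a nuclear body marking cancer cells; inconclusive means readout between -30 and a set limit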
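PC3M cells stably expressing PTB-GFP, 750–1000 cells/well, treated 16 h at 37 °C with compound (23 nl of library stock), in duplicate. After paraformaldehyde fixation and Hoechst stain, imaged at 20x; PNC prevalence scored by image analysis.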
GoLoco inh red: qHTS Assay for Inhibitors of RGS12 GoLoco Motif Activity (Red Fluorophore); Guanine nucleotide-binding protein G(i) subunit alpha-1 (Homo sapiens), P63096; Gai1:RGS12 GoLoco peptide FP, rhodamine, 10 min; Potency, µM (top dose mostly 61.6 µM), most hits filed as inhibitors; 0.44% of 230,000 active; AID 880, 2007; active means well fitted inhibition curve with a large enough effect, not every such curve was filed as active; inactive means no such curve, though single readings can be large or run the other way; further: nearly all actives have a fitted effect of over 30% in size
HTT ATP protect: qHTS Multiplex Assay to Identify Dual Action Probes in a Cell Model of Huntington: Cytoprotection (ATP); Potency, µM (highest dose often 56.4 µM), most hits filed as activators; PC12 HTT-Q103 induced, cytoprotection, ATP luminescence, 40 h; 0.14% of 230,000 active; active means well fitted curve in the direction sought with a large enough effect; inconclusive means small, poorly fitted or top-dose-only effect, or another doubt; inactive means no such curve, though single readings can be large; an effect the other way counts as inactive or inconclusive; further: nearly all actives have a fitted effect of over 45% in size
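Stable PC12 Q103-GFP cells in serum-supplemented, phenol red-free DMEM; induction by tebufenozide at 100 nM final; compound dose series; cell viability quantified luminescently from ATP.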
HTT aggregate: qHTS Multiplex Assay to Identify Dual Action Probes in a Cell Model of Huntington: Aggregate Formation (GFP) | PC12 HttQ103-GFP aggregates, Acumen cytometry, 40 h | Potency, µM (doses to about 46.1 µM), most hits filed as inhibitors | AID 1688, 2009 | 1.1% of 220,000 active; active means well fitted curve in the direction sought with a large enough effect; inconclusive means small, poorly fitted or top-dose-only effect, or another doubt; inactive means no such curve, though single readings can be large; an effect the other way counts as inactive or inconclusive; further: nearly all actives have a fitted effect of over 60% in size
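Steps: seed 1500 PC12 HTTQ103-GFP cells/well; add tebufenozide, 100 nM final; add compound titration; add ATPLite reagent; quantify GFP aggregates by laser scanning cytometry.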
HPGD block: qHTS Assay for Inhibitors of HPGD (15-Hydroxyprostaglandin Dehydrogenase). 15-hydroxyprostaglandin dehydrogenase [NAD(+)] (Homo sapiens), P15428. 4.3% of 150,000 active. purified HPGD, NADH fluorescence kinetic, PGE2 substrate. Potency, µM, usual class: inhibitors
Target sequence (P15428 whole entry, looked up): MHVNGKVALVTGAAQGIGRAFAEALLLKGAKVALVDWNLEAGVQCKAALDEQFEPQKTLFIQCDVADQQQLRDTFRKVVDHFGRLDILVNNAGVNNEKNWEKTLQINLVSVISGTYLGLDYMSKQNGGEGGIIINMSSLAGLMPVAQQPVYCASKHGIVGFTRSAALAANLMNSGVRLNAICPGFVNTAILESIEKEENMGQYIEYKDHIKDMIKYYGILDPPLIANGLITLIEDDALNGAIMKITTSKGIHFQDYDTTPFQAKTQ
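NADH formation kinetics: reaction with 30 uM PGE2 and 1 mM NAD+ (final), 20 nM enzyme, Tris-HCl pH 8 with Tween 20, after 15 min compound preincubation at room temperature. Fluorescence change, last versus first of five reads.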
Large screens that a line does not name were inactive; ! = not confirmed by another sample. Rows were chosen to be rich in hits. Some 11% of all compounds tested hit in one or more screens of this group. Unless noted, the call rests on the fitted dose curve; in most records, active means well fitted inhibition curve with a large enough effect (not every such curve was filed as active); inconclusive means small, poorly fitted or top-dose-only effect, or another doubt; inactive means no such curve, though single readings can be large or run the other way.

O=C(/C=C/c1ccc(O)c(O)c1)OC1C[C@](O)(C(=O)O)C[C@@H](O)[C@H]1O (stereo partly drawn)	ALDH1A1 inh 24µM! (no result: PNC inhibitor, HTT aggregate)
COc1ccc(Cc2nnc(SCC(=O)N3CCc4ccccc4C3)o2)cc1	ALDH1A1 inh 12.6µM (no result: GoLoco inh red, HPGD block)
CCN(CC)c1ccc2cc(C(N)=O)c(=O)oc2c1	ALDH1A1 inh inconclusive, PNC inhibitor -105, HPGD block inconclusive
CS(=O)(=O)NCCSCc1ccco1	ALDH1A1 inh inconclusive, PNC inhibitor -81.9
COC(=O)C1=C(C)NC(C)=C(C(=O)OC)C1c1ccc2ccccc2n1	none
N#Cc1cn(CCCOc2ccccc2)c2ccccc12	HTT aggregate inconclusive
COCCOC(=O)C1=C(C)OC(N)=C(C#N)C1c1ccco1 (stereo not drawn)	ALDH1A1 inh inconclusive, PNC inhibitor -100.0, HTT aggregate inconclusive
COc1cc2c(cc1OC)-c1cc3nc4ccccc4nc3n1C(C)(C)C2	ALDH1A1 inh inconclusive, HPGD block inconclusive (no result: PNC inhibitor, HTT aggregate)
CON(C)S(=O)(=O)c1ccc2c(c1)N(Cc1ccc(C)cc1)C(=O)C1CCCN21 (stereo not drawn)	ALDH1A1 inh 10µM (no result: PNC inhibitor, HPGD block)
CCc1cc2c(-c3ccccc3)cc(=O)oc2cc1OC(=O)c1cccs1	HPGD block 3.2µM
COc1cccc(-c2nnc(SC(C(=O)c3c[nH]c4ccccc34)c3ccccc3)n2C)c1 (stereo not drawn)	HTT aggregate inconclusive (no result: HTT ATP protect)
CC(Sc1nc(C(C)(C)C)cc(-c2ccccc2)c1C#N)C(=O)Nc1ccccc1 (stereo not drawn)	ALDH1A1 inh 25µM, HPGD block 16µM
CC(C)(C)c1csc(NC(=O)c2ccc3nccnc3c2)n1	ALDH1A1 inh inconclusive, HPGD block 10µM
COC(=O)C1CC1C(NC(=O)[C@@H]1CCCN1)c1ccccc1 (stereo partly drawn)	HTT ATP protect inconclusive (no result: PNC inhibitor, HTT aggregate)
COCCN1C(=O)c2ccc(C(=O)Nc3nccs3)cc2C1=O	ALDH1A1 inh inconclusive, PNC inhibitor -111
NC(=O)Nc1ccc(C(=O)OCC(=O)Nc2cccc(S(=O)(=O)NC3=NCCCCC3)c2)cc1	none (no result: ALDH1A1 inh, PNC inhibitor, HPGD block)
Cc1ccc(C(=O)CCNc2ccc(Cl)cc2)o1	ALDH1A1 inh 3.98µM, HTT aggregate inconclusive
O=C(c1cc([N+](=O)[O-])ccc1Cl)N1c2ccccc2Sc2ccccc21	none
COc1ccc(C(=O)NC(=S)Nc2ccc3c4c(cccc24)CC3)cc1OC	ALDH1A1 inh 12.6µM, PNC inhibitor inconclusive
O=C(Cc1ccccc1)N/N=C/c1ccc2cccc(O)c2n1	HTT ATP protect inconclusive (no result: PNC inhibitor, HPGD block)
C=C(C)C1CC=C(C)/C(=N\NC(=O)CCC(=O)Nc2ccc(C)c(C)c2)C1 (stereo not drawn)	none (no result: ALDH1A1 inh, PNC inhibitor, HPGD block)
S=C(NC1CCCCC1)N1CCN(c2ncccn2)CC1	none (no result: PNC inhibitor, HPGD block)
COc1ccc(NCC(=O)N/N=C/c2c(C)nn(Cc3ccccc3)c2Cl)cc1	ALDH1A1 inh 15.8µM, HPGD block inconclusive
CC(=O)N1CCC(=NNc2ccc(S(=O)(=O)N3CCOCC3)cc2[N+](=O)[O-])CC1	none
CCC(C)NC(=O)/C(=C/c1ccco1)c1ccccc1 (stereo not drawn)	ALDH1A1 inh inconclusive, HPGD block 25µM
Cc1ccc(C(C)NC(=O)C2CCCO2)cc1C (stereo not drawn)	PNC inhibitor inconclusive, HPGD block 15.8µM
COCCOC(=O)C1=C(C)OC(N)=C(C#N)C1c1ccc2c(c1)OCO2 (stereo not drawn)	ALDH1A1 inh 12.6µM, HTT aggregate inconclusive, HPGD block 31.6µM
Fc1ccc([C@H]2CCNC[C@H]2COc2ccc3c(c2)OCO3)cc1	ALDH1A1 inh inconclusive (no result: PNC inhibitor, HTT aggregate)
O[C@H](COc1ccccc1)CN1CCCCC1	none (no result: PNC inhibitor, HTT aggregate)
CC1CN(C2CCN(S(=O)(=O)c3ccc(F)cc3)CC2)CC(C)O1 (stereo not drawn)	ALDH1A1 inh 25.1µM
CCCOc1ccc(C(=O)CCNc2ccc(C)c(Cl)c2)cc1	ALDH1A1 inh 17.8µM
N#Cc1cccc(NC(=O)N2CC[C@@]3(CCCNC3)C2)c1	ALDH1A1 inh inconclusive, HTT ATP protect inconclusive (no result: PNC inhibitor, HTT aggregate)
Nc1nc(SCc2ccccc2[N+](=O)[O-])c2[nH]cnc2n1	none (no result: PNC inhibitor, HTT aggregate)
Cc1ccc(NC(=O)C(OC(=O)c2ccc(C=O)cc2)c2ccccc2)cc1Cl (stereo not drawn)	none
O=C(NN=C1C2CC3CC(C2)CC1C3)c1cccs1	ALDH1A1 inh 20µM, PNC inhibitor inconclusive
C=CCOc1ccc(C=Nc2ccc(C)c(Cl)c2)c(O)c1	none
NNC(=O)c1nnn(-c2nonc2N)c1-c1cccs1	ALDH1A1 inh 11.2µM
Cc1cc(C)c(O)c(-c2cc(C(=O)NCc3ccccc3)[nH]n2)c1	ALDH1A1 inh inconclusive
O=C(Cc1ccc2c(c1)OCCO2)c1c(O)cc(O)cc1O	ALDH1A1 inh inconclusive, HTT aggregate inconclusive, HPGD block 20µM
Oc1ccc(/C(Cc2ccccn2)=N\Nc2ccccc2)c(O)c1	ALDH1A1 inh 18µM (no result: PNC inhibitor, HPGD block)
CC(=C1C(=O)c2ccccc2C1=O)N1CCC(C(N)=O)(N2CCCCC2)CC1	ALDH1A1 inh 20µM
Cc1cc(=O)[nH]c(Nc2cccc(C(F)(F)F)c2)n1	HTT aggregate 11.2µM
Cc1ccc(NC(=S)NCc2ccc3[nH]c4c(c3c2)CCCC4)cc1	ALDH1A1 inh 17.8µM (no result: HTT ATP protect)
COCCCN1C(=O)C(O)=C(C(=O)c2ccc(C)o2)C1c1cccc(Br)c1 (stereo not drawn)	none
COc1cccc(CN2CCN(C(=O)c3cccs3)CC2)c1OC	ALDH1A1 inh 18µM
COC(=O)c1c(C(=O)NCc2ccccc2)ncn1CC(O)COc1ccccc1 (stereo not drawn)	ALDH1A1 inh 7.9µM
Cn1nc(CC(=O)NC2CCCCCCCCCCC2)c2ccccc2c1=O	none
O=C(c1cccs1)C1CCCN(Cc2nc(Cc3ccccc3F)no2)C1 (stereo not drawn)	none (no result: PNC inhibitor, HPGD block)
c1coc(CN=C2NC(=NCc3ccco3)c3ccccc32)c1	ALDH1A1 inh 25µM
Oc1cc2c(cc1C(c1ccc(Br)cc1)N1CCCC1)OCO2 (stereo not drawn)	ALDH1A1 inh 2µM (no result: PNC inhibitor, HPGD block)
Cc1cc(NC(=O)c2ccc([N+](=O)[O-])o2)ccc1NC(=O)c1ccco1	ALDH1A1 inh 25.1µM, HTT aggregate inconclusive (no result: PNC inhibitor, HPGD block)
O=C(Nc1cccc(C(=O)N2CCN(Cc3ccccc3)CC2)c1)c1ccccc1	ALDH1A1 inh inconclusive, HTT aggregate 11µM
CC1=C(C(=O)OCC(C)C)C(c2ccc(F)cc2)NC(=O)N1 (stereo not drawn)	none
COc1ccc2nc(SCC(=O)Nc3ccc(S(=O)(=O)N4CCCC4)cc3)c(C#N)cc2c1	ALDH1A1 inh inconclusive
Cc1ccc(S/C=C\C(=O)c2ccccc2)cc1	ALDH1A1 inh 20µM, PNC inhibitor inconclusive
